Test results taken from the supplement of paper PMC8728848.
This is one part of a sample in which the strongest signals are shown more often than they occur.

Experiments:
Test in all cases: glycan array binding signal (z-score within array); higher = stronger binding
Details in all cases: glycan notation: IUPAC condensed, linker removed
[1] = biological target: Fuc(a1-2)Gal(b1-3)GlcNAc(b1-2)Man(a1-3)[Fuc(a1-2)Gal(b1-3)GlcNAc(b1-2)Man(a1-6)]Man(b1-4)GlcNAc(b1-4)GlcNAc
Method in brief: (§1)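 Glycan array binding is given as a within-array Z-score, which can be read as non-binding when negative. The arrays, 3228 of them, came from the Consortium for Functional Glycomics database and were retained only where the protein sequence was available. Z-scores were averaged across arrays of the same protein sequence at different concentrations or buffers and across linkers.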

[2] = biological target: Fuc(a1-2)Gal(b1-4)[Fuc(a1-3)]GlcNAc
Method in brief: as §1

[3] = biological target: Fuc(a1-2)[Gal(a1-3)]Gal(b1-3)GalNAc
Method in brief: as §1

[4] = biological target: Fuc(a1-2)[Gal(a1-3)]Gal(b1-3)GlcNAc(b1-2)Man(a1-3)[Fuc(a1-2)[Gal(a1-3)]Gal(b1-3)GlcNAc(b1-2)Man(a1-6)]Man(b1-4)GlcNAc(b1-4)GlcNAc
Method in brief: as §1

[5] = biological target: Fuc(a1-2)[Gal(a1-3)]Gal(b1-4)GlcNAc(b1-3)GalNAc
Method in brief: as §1

[6] = biological target: Fuc(a1-2)[GalNAc(a1-3)]Gal(b1-3)GlcNAc(b1-2)Man(a1-3)[Fuc(a1-2)[GalNAc(a1-3)]Gal(b1-3)GlcNAc(b1-2)Man(a1-6)]Man(b1-4)GlcNAc(b1-4)GlcNAc
Method in brief: as §1

[7] = biological target: Fuc(a1-2)[GalNAc(a1-3)]Gal(b1-4)GlcNAc(b1-3)GalNAc
Method in brief: as §1

[8] = biological target: Fuc(a1-3)[Gal(b1-4)]GlcNAc6S
Method in brief: as §1

[9] = biological target: Fuc(b1-3)GlcNAc
Method in brief: as §1

[10] = biological target: Gal(a1-3)Gal
Method in brief: as §1

[11] = biological target: Gal(a1-3)Gal(b1-4)[Fuc(a1-3)]GlcNAc(b1-2)Man(a1-3)[Gal(a1-3)Gal(b1-4)[Fuc(a1-3)]GlcNAc(b1-2)Man(a1-6)]Man(b1-4)GlcNAc(b1-4)GlcNAc
Method in brief: as §1

[12] = biological target: Gal(a1-3)GalNAc
Method in brief: as §1

[13] = biological target: Gal(b1-3)Gal(b1-4)GlcNAc(b1-2)Man(a1-3)[Gal(b1-3)Gal(b1-4)GlcNAc(b1-2)Man(a1-6)]Man(b1-4)GlcNAc(b1-4)GlcNAc
Method in brief: as §1

[14] = biological target: Gal(b1-3)GalNAc(a1-3)[Fuc(a1-2)]Gal(b1-4)GlcNAc
Method in brief: as §1

[15] = biological target: Gal(b1-3)GlcNAc
Method in brief: as §1

[16] = biological target: Gal(b1-3)GlcNAc(b1-2)Man(a1-3)[Gal(b1-3)GlcNAc(b1-2)Man(a1-6)]Man(b1-4)GlcNAc(b1-4)GlcNAc
Method in brief: as §1

[17] = biological target: Gal(b1-3)GlcNAc(b1-3)Gal(b1-4)GlcNAc
Method in brief: as §1

[18] = biological target: Gal(b1-4)GlcNAc(b1-2)Man(a1-3)[Gal(b1-4)GlcNAc(b1-2)Man(a1-6)]Man(b1-4)GlcNAc(b1-4)[Fuc(a1-6)]GlcNAc
Method in brief: as §1

[19] = biological target: Gal(b1-4)GlcNAc(b1-2)[Gal(b1-4)GlcNAc(b1-4)]Man(a1-3)[Gal(b1-4)GlcNAc(b1-2)Man(a1-6)]Man(b1-4)GlcNAc(b1-4)GlcNAc
Method in brief: as §1

[20] = biological target: Gal(b1-4)GlcNAc(b1-3)Gal(b1-3)GlcNAc
Method in brief: as §1

[21] = biological target: Gal(b1-4)GlcNAc(b1-3)Gal(b1-4)[Fuc(a1-3)GlcNAc(b1-6)]Gal(b1-4)Glc
Method in brief: as §1

[22] = biological target: Gal(b1-4)GlcNAc(b1-3)[Gal(b1-4)GlcNAc(b1-6)]Gal(b1-4)GlcNAc
Method in brief: as §1

[23] = biological target: Gal(b1-4)GlcNAc(b1-3)[GlcNAc(b1-6)]Gal(b1-4)GlcNAc
Method in brief: as §1

[24] = biological target: Gal3S(b1-3)[Fuc(a1-4)]GlcNAc
Method in brief: as §1

[25] = biological target: Gal3S(b1-4)Glc
Method in brief: as §1

[26] = biological target: Gal3S(b1-4)GlcNAc6S
Method in brief: as §1

[27] = biological target: Gal6S(b1-4)GlcNAc6S
Method in brief: as §1

[28] = biological target: GalNAc(b1-4)Gal(b1-4)Glc
Method in brief: as §1

[29] = biological target: Glc(a1-4)Glc
Method in brief: as §1

[30] = biological target: Glc(a1-6)Glc(a1-6)Glc
Method in brief: as §1

[31] = biological target: GlcNAc(a1-4)Gal(b1-4)GlcNAc(b1-3)Gal(b1-4)GlcNAc
Method in brief: as §1

[32] = biological target: GlcNAc(a1-4)Gal(b1-4)GlcNAc(b1-3)Gal(b1-4)[Fuc(a1-3)]GlcNAc(b1-3)Gal(b1-4)[Fuc(a1-3)]GlcNAc
Method in brief: as §1

[33] = biological target: GlcNAc(b1-2)[GlcNAc(b1-6)]Man(a1-6)[GlcNAc(b1-2)Man(a1-3)]Man(b1-4)GlcNAc(b1-4)GlcNAc
Method in brief: as §1

[34] = biological target: GlcNAc(b1-2)[GlcNAc(b1-6)]Man(a1-6)[GlcNAc(b1-2)Man(a1-3)][GlcNAc(b1-4)]Man(b1-4)GlcNAc(b1-4)GlcNAc
Method in brief: as §1

[35] = biological target: GlcNAc(b1-3)[GlcNAc(b1-4)][GlcNAc(b1-6)]GlcNAc
Method in brief: as §1

[36] = biological target: GlcNAc(b1-4)GlcNAc
Method in brief: as §1

[37] = biological target: Man(a1-3)[Man(a1-6)]Man(b1-4)GlcNAc(b1-4)GlcNAc
Method in brief: as §1

[38] = biological target: Neu5Ac(a2-3)Gal(b1-3)GlcNAc
Method in brief: as §1

[39] = biological target: Neu5Ac(a2-3)Gal(b1-3)[Neu5Ac(a2-6)]GalNAc
Method in brief: as §1

[40] = biological target: Neu5Ac(a2-3)Gal(b1-4)GlcNAc(b1-6)[Gal(b1-3)]GalNAc
Method in brief: as §1

[41] = biological target: Neu5Ac(a2-3)Gal(b1-4)[Fuc(a1-3)]GlcNAc(b1-3)GalNAc
Method in brief: as §1

[42] = biological target: Neu5Ac(a2-3)GalNAc
Method in brief: as §1

[43] = biological target: Neu5Ac(a2-6)Gal(b1-4)GlcNAc(b1-2)Man(a1-3)[Gal(b1-4)GlcNAc(b1-2)Man(a1-6)]Man(b1-4)GlcNAc(b1-4)GlcNAc
Method in brief: as §1

[44] = biological target: Neu5Ac(a2-6)Gal(b1-4)GlcNAc(b1-2)Man(a1-6)Man(b1-4)GlcNAc(b1-4)GlcNAc
Method in brief: as §1

[45] = biological target: Neu5Ac(a2-8)Neu5Ac(a2-3)[GalNAc(b1-4)]Gal(b1-4)Glc
Method in brief: as §1

[46] = biological target: Neu5Ac(a2-8)Neu5Ac(a2-8)Neu5Ac(a2-3)[GalNAc(b1-4)]Gal(b1-4)Glc
Method in brief: as §1

[47] = biological target: Neu5Ac(b2-6)Gal(b1-4)GlcNAc
Method in brief: as §1

[48] = biological target: Neu5Ac9Ac(a2-3)Gal(b1-3)GlcNAc
Method in brief: as §1

[49] = biological target: Neu5Gc(b2-6)Gal(b1-4)GlcNAc
Method in brief: as §1

B1: Eosinophil-derived neurotoxin (EDN) (Homo sapiens), P10153 (protein)
chain: MVPKLFTSQICLLLLLGLLAVEGSLHVKPPQFTWAQWFETQHINMTSQQCTNAMQVINNYQRRCKNQNTFLLTTFANVVNVCGNPNMTCPSNKTRKNCHHSGSQVPLIHCNLTTPSPQNISNCRYAQTPANMFYIVACDNRDQRRDPPQYPVVPVHLDRII
- glycan array binding signal (z-score) [1]: 0.954
- glycan array binding signal (z-score) [2]: -0.438
- glycan array binding signal (z-score) [3]: -0.092
- glycan array binding signal (z-score) [4]: 0.666
- glycan array binding signal (z-score) [5]: -0.523
- glycan array binding signal (z-score) [6]: 0.308
- glycan array binding signal (z-score) [7]: 0.483
- glycan array binding signal (z-score) [8]: 0.272
- glycan array binding signal (z-score) [9]: -0.332
- glycan array binding signal (z-score) [10]: -0.363
- glycan array binding signal (z-score) [11]: 0.387
- glycan array binding signal (z-score) [12]: -0.593
- glycan array binding signal (z-score) [13]: 0.187
- glycan array binding signal (z-score) [14]: 0.269
- glycan array binding signal (z-score) [15]: -0.339
- glycan array binding signal (z-score) [16]: -0.33
- glycan array binding signal (z-score) [17]: 0.648
- glycan array binding signal (z-score) [18]: 1.36
- glycan array binding signal (z-score) [19]: -0.461
- glycan array binding signal (z-score) [20]: -0.443
- glycan array binding signal (z-score) [21]: 0.142
- glycan array binding signal (z-score) [22]: 1.13
- glycan array binding signal (z-score) [23]: 1.36
- glycan array binding signal (z-score) [24]: 0.104
- glycan array binding signal (z-score) [25]: -0.269
- glycan array binding signal (z-score) [26]: -0.506
- glycan array binding signal (z-score) [27]: -0.122
- glycan array binding signal (z-score) [28]: -0.211
- glycan array binding signal (z-score) [29]: -0.482
- glycan array binding signal (z-score) [30]: 0.261
- glycan array binding signal (z-score) [31]: 12.5
- glycan array binding signal (z-score) [32]: 1.45
- glycan array binding signal (z-score) [33]: -0.199
- glycan array binding signal (z-score) [34]: 0.017
- glycan array binding signal (z-score) [35]: 0.413
- glycan array binding signal (z-score) [36]: -0.215
- glycan array binding signal (z-score) [37]: -0.552
- glycan array binding signal (z-score) [38]: -0.205
- glycan array binding signal (z-score) [39]: 0.143
- glycan array binding signal (z-score) [40]: 1.16
- glycan array binding signal (z-score) [41]: 0.955
- glycan array binding signal (z-score) [42]: 0.007
- glycan array binding signal (z-score) [43]: 1.86
- glycan array binding signal (z-score) [44]: 0.578
- glycan array binding signal (z-score) [45]: 1.66
- glycan array binding signal (z-score) [46]: -0.121
- glycan array binding signal (z-score) [47]: 0.387
- glycan array binding signal (z-score) [48]: -0.207
- glycan array binding signal (z-score) [49]: 0.153
